Compound activity (PubChem)
Rows were chosen to be rich in hits. Some 18% of all compounds tested hit in one or more screens of this group.
DT40 TDP1 CPT: DT40-hTDP1 cell growth loss with CPT; chicken DT40 Tdp1-/-;hTDP1 cells + 20 nM CPT, ATP luminescence, 48 h; Potency, µM (top dose mostly 46.2 µM), without a hit: at the highest dose activity change, negative = growth inhibition, hits mostly inhibitors; hit rate 12% among 420,000; AID 686979; note: potency is the fitted concentration of half-maximal effect; nearly all actives have a fitted effect of over 55% in size
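Chicken DT40 Tdp1-/- cells complemented with human TDP1, 400 cells/well, exposed to compounds plus 20 nM camptothecin for at least 48 h at 37 C; viability read as ATP content by CellTiter-Glo luminescence.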
IL-1B inflam inh: blocks inflammasome-driven IL-1 beta release; THP-1 LPS/ATP IL-1B secretion, AlphaLISA, 16 h; active compounds read low; activity change, % at 57.5 µM; hit rate 4.7% among 360,000; AID 743279; in the data active = activity change below about -50%; inconclusive = mostly about -30% to -49%
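THP-1 cells pretreated 1 hr with compounds (up to 57.5 uM final), then stimulated with LPS (250 ng/mL final) plus ATP (1.25 mM final); secreted IL-1B measured by AlphaLISA after 16 hr, decreased signal indicating inhibition.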
VP16 counter: inhibits Gal4-VP16 luciferase reporter, ROR gamma counter-screen; AID 2546; Potency, µM (doses to about 53.6 µM), for the others: at the top dose activity, negative = inhibition, hits mostly inhibitors; hit rate 3.5% among 310,000; Drosophila S2 Gal4-VP16 UAS-luciferase, luminescence, 20 h;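 note: Gal4-VP16 expression switched on by copper sulfate through the metallothionein promoter; potency is the fitted concentration of half-maximal effect; nearly all actives have a fitted effect of over 50% in size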
LDHA inh: LDHA (human) enzyme inhibition; P00338; purified LDHA, NADH/diaphorase-resazurin fluorescence; active compounds read low; activity change, % (values are at about 110 or 230 µM); hit rate 0.15% among 480,000; in the data active = activity change below about -30%; inconclusive = mostly about -25% to -30%;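 note: plate controls were DMSO wells for no effect and wells without enzyme for full effect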
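Human LDH5 (2 nM) was incubated with 0.06 mM NADH and 0.2 mM pyruvate for 5 min at room temperature in Tris pH 7.4. Remaining NADH was coupled through diaphorase/resazurin, and resorufin fluorescence was read at 0 and 20 min.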
RORgamma inh: blocks mouse ROR gamma transcriptional activity; P51450; Drosophila S2 Gal4-RORgamma UAS-luciferase reporter, 20 h; Potency, µM (top dose mostly 53.6 µM), without a hit: top-dose activity change, negative = inhibition, actives largely listed as inhibitors; hit rate 5.4% among 310,000; AID 2551; note: potency is the fitted concentration of half-maximal effect; nearly all actives have a fitted effect of over 60% in size
Target sequence (P51450 whole entry, looked up, the tested form may be a part): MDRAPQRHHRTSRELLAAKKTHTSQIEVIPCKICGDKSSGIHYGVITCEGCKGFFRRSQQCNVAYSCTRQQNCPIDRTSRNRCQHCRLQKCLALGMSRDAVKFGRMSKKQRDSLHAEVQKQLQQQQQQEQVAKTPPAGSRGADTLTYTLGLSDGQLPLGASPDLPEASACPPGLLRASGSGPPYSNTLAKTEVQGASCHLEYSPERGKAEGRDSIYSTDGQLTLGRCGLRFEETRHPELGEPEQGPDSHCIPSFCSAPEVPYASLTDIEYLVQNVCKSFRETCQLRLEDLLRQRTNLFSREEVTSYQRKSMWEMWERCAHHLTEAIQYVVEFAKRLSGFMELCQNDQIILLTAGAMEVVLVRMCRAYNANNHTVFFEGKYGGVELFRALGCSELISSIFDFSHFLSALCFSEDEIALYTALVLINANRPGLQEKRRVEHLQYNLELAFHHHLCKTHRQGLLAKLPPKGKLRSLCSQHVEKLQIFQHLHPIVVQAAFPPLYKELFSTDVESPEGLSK
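Compounds are pin-transferred onto Drosophila Schneider cells expressing a copper-inducible Gal4–ROR gamma transactivation domain fusion. After 1 hr, copper sulfate is added to 700 uM final; luciferase is read 20 hr later.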
TDP1 cell noCPT: qHTS for Inhibitors of human tyrosyl-DNA phosphodiesterase 1 (TDP1): qHTS in cells in absence of CPT | DT40 Tdp1-/- hTDP1 cells, no CPT, ATP luminescence, 48 h | AID 686978, 2013 | Potency, µM (top dose mostly 46.2 µM), for inactives: at the highest dose activity change, negative = growth inhibition, usual class: inhibitors | hit rate 15% among 420,000; note: potency is the fitted concentration of half-maximal effect; nearly all actives have a fitted effect of over 55% in size
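Chicken DT40 Tdp1-/- cells stably complemented with human TDP1 were seeded at 400 cells/well with DMSO in place of 20 nM camptothecin. After compound pinning, cells grew at least 48 hr at 37 °C; viability read by CellTiter-Glo luminescence.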
* = called active by the depositor; ? = inconclusive; · = no result given; [ ] = dose if it differs, or a comment. Unless noted, calls come from the whole dose curve; as a rule, active = well fitted curve in the direction sought with a large enough effect; inconclusive = small, poorly fitted or top-dose-only effect, or another doubt; inactive = no such curve, though single readings can be large; an effect the other way counts as inactive or inconclusive. Unless noted, % is set by controls: 0 for no effect and ±100 for the full control effect.

SMILES | DT40 TDP1 CPT | IL-1B inflam inh | VP16 counter | LDHA inh | RORgamma inh | TDP1 cell noCPT
O=C(Cc1ccc(-c2csc(Nc3ccc(F)cc3)n2)s1)N1CCOCC1 | · | · | · | 17 | · | ·
O=C(Nc1cccnc1Oc1ccc(Cl)cc1)c1cccc2ccccc12 | -10% | -57* | -1% | -6 | 25% | ?
COc1cc(N)ccc1Nc1c2ccccc2nc2ccccc12 | 0.82µM* | -24 | · | 4 | · | 1.5µM*
c1ccc(-c2nnc(-c3ccco3)o2)cc1 | -3% | 4 | ? | -2 | -34% | -3%
Cc1ccc(-c2nnc(N3CCN(C(=O)CN4C(=O)c5ccccc5C4=O)CC3)c3ccccc23)cc1 | ? | -12 | · | -3 | · | ?
O=C(O)CNS(=O)(=O)c1cc(C(F)(F)F)cc(C(F)(F)F)c1 | · | · | · | 2 | · | ·
CC(C)(C)C(=O)NC(=S)N1CCc2ccccc21 | -6% | 12 | ? | 9 | 5µM* | -27%
Cc1ccc(Cc2c(C3CCCCC3)nc3ccc(Br)cn23)cc1 | ? | 8 | · | -6 | · | 21µM*
c1ccc(OCCNc2nc(NCC3CC3)nc3ccsc23)cc1 | 4.6µM* | ? | · | 4 | · | 4.6µM*
COCC(C)NS(=O)(=O)c1c(C)c(C)c(C)c(C)c1C (stereo unspecified) | · | · | · | -2 | · | ·
CCn1cc(CNCc2cn[nH]c2-c2cc3ccccc3o2)cn1 | 18µM* | 8 | -11% | -1 | 28% | 23µM*
COc1ccc(CCNC(=O)CNC(=O)c2nn(-c3ccc(OC)c(OC)c3)c(=O)c3ccccc23)cc1OC | -28% | -6 | 0% | -1 | 39% | 9.2µM*
O=C(Nc1nnc(C2CC2)s1)C(Sc1ccccc1)c1ccccc1 (stereo unspecified) | · | · | · | -3 | · | ·
CCC(C)NCCOc1cc(C)cc(C)c1C (stereo unspecified) | 0% | 0 | -16% | ? | 5% | -29%
COc1ccccc1C1CCN(C(=O)c2cccc([N+](=O)[O-])c2)CC1 | ? | · | -2% | -6 | 7% | 16µM*
